In PubChem BioAssay (NCATS):
Where “and” joins values, the source holds several entries; their conditions need not be identical. Identical values can stand only once. Results filed as inconclusive are left out. Some structures have more than one record in an assay (separate samples or runs), and their calls can disagree. Calls of active or inactive are those of the source. The call rests on the fitted dose curve; in most records, active means well fitted inhibition curve with a large enough effect; inconclusive means small, poorly fitted or top-dose-only effect; inactive means no such curve, though single readings can be large or run the other way.

experiment: Confirmatory qHTS for small molecule stabilizers of the endoplasmic reticulum resident proteome: Secreted ER Calcium Modulated Protein (SERCaMP) assay (AID 1508628); settings: SERCaMP secreted luciferase ER calcium/proteostasis reporter; series mostly up to 76.3 µM; further: nearly all actives have a fitted effect of over 40% in size
Text: Assay Provider: Brandon K. Harvey Ph.D.
National Institute on Drug Abuse, National Institutes of Health, Baltimore, MD
Endoplasmic reticulum (ER) dysregulation is associated with human pathologies including neurodegenerative, cardiovascular, muscular, and diabetic conditions. Maintenance of ER calcium is critical for functions of the ER and its depletion can lead to loss of ER resident proteins, in a process termed exodosis. Therapeutic compounds capable of attenuating the redistribution of ER proteins under pathological conditions may slow or stop disease progression. To identify such compounds, we performed a quantitative high-throughput screen (qHTS) using the SERCaMP assay, which monitors secretion of ER resident proteins triggered by calcium depletion.
SERCaMP was initially developed as a reporter of ER calcium homeostasis using a Gaussia luciferase with a modified signal peptide and carboxy-terminus (GLuc-SERCaMP), modifications that confer secretion of the reporter in response to ER calcium depletion (Henderson et al., 2014). The assay was used to screen 9,501 compounds, including a collection of drugs approved by the FDA (US), EMA (EU), NHI (Japan), and HC (Canada) regulatory agencies (Huang et al., 2011). Since the SERCaMP reporter reflects the exodosis phenomenon (Trychta et al., 2018a), compounds identified in the screen have the potential to prevent exodosis by different mechanisms such as stabilizing ER calcium or augmenting ERS retrieval.
1. Henderson, M.J., Wires, E.S., Trychta, K.A., Richie, C.T., and Harvey, B.K. (2014). SERCaMP: a carboxy-terminal protein modification that enables monitoring of ER calcium homeostasis. Mol Biol Cell 25, 2828-2839.
2. Huang, R., Southall, N., Wang, Y., Yasgar, A., Shinn, P., Jadhav, A., Nguyen, D.T., and Austin, C.P. (2011). The NCGC pharmaceutical collection: a comprehensive resource of clinically approved drugs enabling repurposing and chemical genomics. Sci Transl Med 3, 80ps16.
3. Trychta, K.A., Back, S., Henderson, M.J., and Harvey, B.K. (2018a). KDEL Receptors Are Differentially Regulated to Maintain the ER Proteome under Calcium Deficiency. Cell Rep 25, 1829-1840 e1826.
SEQUENCE No. (1, 2, 3, etc.); […] (e.g., Cells, Incubation, Reagent, etc.); VALUE and DESCRIPTION.
1; Reagent; 5 uL; 1000 SH-SY5Y cells per wells
3; Compound; 23 nL; Control inhibitor / compound library
5; Reagent; 100 nM; Thapsigargin
7; Reagent; 1 uL; 0.5x coelenterazine
8; Detection; Luminescence; ViewLux imaging system
NOTES (numbers refer to sequence above)
1; SH-SY5Y human neuroblastoma cells stably expressing GLuc-SERCaMP (SH-SY5Y-GLuc-ASARTDL) cells were seeded in 1,536 well white tissue culture treated plates (Corning, Cat# 7464) in DMEM-high glucose-sodium pyruvate (ThermoFisher Scientific, Cat #10569) supplemented with 10% bovine growth serum (Hyclone), 10 U/ml penicillin (Gibco), 10 ug/ml streptomycin (Gibco), and 20 mM HEPES.
2; Assay plates were incubated for 5 hour at 37C in a humidified incubator containing 5% CO2.
3; qHTS libraries (23 nl, final concentrations of 1.53 uM, 7.67 uM, 38.3 uM) or controls (neutral control: DMSO, positive control: dantrolene) were added using a Kalypsis pin-tool Robotic System equipped with 1536 pinheads.
4; Cells were then incubated for 16 hours at 37C, 5% CO2.
5; Thapsigargin was added at 100 nM to deplete ER calcium stores.
6; Cells were incubated for 4 hour (37 °C, 5% CO2)
7; Gaussia luciferase in the medium was measured by adding 1 ul of 0.5x coelenterazine (final concentration 0.07x) prepared in Gaussia Luciferase Glow Assay Buffer (Pierce), without addition of the Cell Lysis Buffer Reagent.
8; Luminescence was measured using a ViewLux […] CCD imaging system (Perkin Elmer) equipped with clear filters. […] The same controls were also used for the calculation of the Z' factor, a measure of assay quality control, as previously described (Zhang et al., 1999). […]
On the % scale 0 is the no-effect control and ±100 the full control effect; potency means the concentration at half of the fitted maximal effect.

Compound	activity change, negative = decrease	Potency
CC(C)C[C@H](NC(=O)[C@H](Cc1ccccc1)NC(=O)CNC(=O)[C@H](C)NC(=O)[C@@H](N)Cc1ccc(O)cc1)C(=O)O	16.6% [at 9.4 µM] (inactive)	
CCC(Oc1ccc(Cl)cc1)C(=O)OC1CC2CCC(C1)N2C (centres undefined)		8.91 µM (active)
OC[C@@H]1[C@@H](O)[C@H](O)[C@H]2[C@@H](O)CCN21		inactive
C=CCN1CCC2(C)c3cc(O)ccc3CC1C2C (centres undefined)		inactive
Cl.Cl.Cl.Cl.Cl.Cl.N.N.N.N.NNNNN.NNNNN.O.O.[Ru].[Ru].[Ru]		15.8 µM (active)
c1ccc2sc(C3(N4CCCC4)CCCCC3)cc2c1		39.8 µM (active)
COc1ccc2[nH]cc(C3=CCNCC3)c2c1		12.6 µM (active) and 35.5 µM (active)
CCC(Sc1ccccc1)C(=O)OC1CC2CCC(C1)N2C (centres undefined)		5.62 µM (active)
Oc1ccc2c3c1O[C@H]1c4c(c5ccccc5n4Cc4ccccc4)C[C@]4(O)[C@H](C2)N(CC2CC2)CC[C@@]314		inactive
CN(C(=O)Cc1ccc(Cl)c(Cl)c1)[C@H](CN1CCCC1)c1ccccc1		inactive
CC(C)(O)C1O[C@H]2CC[C@@]3(C)[C@@](O)(CC[C@H]4Cc5c([nH]c6ccccc56)[C@@]43C)C2=CC1=O (some centres undefined)		39.8 µM (active)
NC(N)=NCCCCCCCCCCN=C(N)N		inactive
C[C@H]1C[C@H](C)C(=O)[C@@H]([C@H](O)CC2CC(=O)NC(=O)C2)C1		0.282 µM (active)
CN1CCN(c2ccc3ccccc3n2)CC1		inactive
CC(C)(O)[C@H]1O[C@@H]2CC[C@]3(C)[C@@]4(C)c5[nH]c6ccccc6c5C[C@@H]4CC[C@]3(O)C2=CC1=O		20 µM (active)
C[C@@H](C(=O)OC1C[C@H]2CC[C@@H](C1)N2C)c1ccc(Br)cc1 (some centres undefined)		31.6 µM (active)
CCN(CC)CCO[C@H]1CC[C@@]2(C)C(=CC[C@@H]3[C@H]2CC[C@]2(C)C(=O)CC[C@H]32)C1		31.6 µM (active)
CN1CC[C@@]23CCCCC2C1Cc1ccc(O)cc13 (some centres undefined)		3.98 µM (active)
C[C@H]1CCC/C=C/C2C[C@H](O)C[C@H]2[C@H](O)/C=C/C(=O)O1 (some centres undefined)		inactive
CNc1ccc2oc(C[C@H]3O[C@]4(CC[C@H]3C)O[C@H]([C@H](C)C(=O)c3ccc[nH]3)[C@H](C)C[C@H]4C)nc2c1C(=O)O		inactive
CN1C2CCC1CC(OC(=O)C1CCC(C(=O)OC3CC4CCC(C3)N4C)(c3ccccc3)c3ccccc31)C2 (centres undefined)		4.47 µM (active)
CC(C)(O)C1OC2CCC3(C)C(O)(CCC4Cc5c([nH]c6ccccc56)C43C)C2=CC1=O (centres undefined)		28.2 µM (active)
O[C@@H]1[C@H](O)[C@H]2[C@@H](O)CCN2C[C@@H]1O		inactive
CC(C)[C@@]1(NC(=O)[C@@H]2C[C@H]3c4cccc5[nH]cc(c45)C[C@@H]3N(C)C2)O[C@@]2(O)[C@H]3CCCN3C(=O)[C@H](Cc3ccccc3)N2C1=O		35.5 µM (active) and inactive
